MCF10A rerep – induces DNA re-replication in MCF 10a normal breast cells; MCF 10A DNA re-replication, Hoechst nuclear intensity, 48 h; Potency, µM (top dose mostly 46.1 µM), inactives show at the top dose activity, positive = re-replication, usual class: activators; actives 2.9% (n = 350,000); AID 624296; further: % of control where 0% means no effect; nearly all actives have a fitted effect of over 50% in size
HT1080-NT tox – kills 2HG-producing HT-1080-NT fibrosarcoma cells; HT-1080-NT fibrosarcoma viability, CellTiter-Glo ATP luminescence, 48 h; Potency, µM (highest dose often 46.1 µM), for the others: top-dose activity, negative = less viability, hits mostly cytotoxic; actives 1.6% (n = 360,000);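 further: NT is the 2HG producing partner of a matched IDH1 knockdown line; 0% = DMSO-treated cells and -100% = media-only wells without cells; nearly all actives have a fitted effect of over 55% in size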
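Toxicity toward the 2HG-producing NT line was scored as %Activity, normalised to DMSO and no-cell wells, from CellTiter-Glo luminescence after 48 hours' treatment.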
KB-3-1 cytotox – kills parental KB-3-1 adenocarcinoma cells. Potency, µM (highest dose often 46.1 µM), actives largely listed as cytotoxic. KB-3-1 viability, CellTiter-Glo ATP luminescence, 72 h. AID 1347075. actives 1.4% (n = 400,000); further: on the % scale 0 is the no-effect control and ±100 the full control effect; nearly all actives have a fitted effect of over 60% in size
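Cytotoxicity measured as CellTiter-Glo luminescence after 72 h at 37 C. Compound titrations were pinned onto drug-naive KB-3-1 parental adenocarcinoma cells grown in DMEM with 10% FBS, and normalized data fitted to concentration-response curves.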
KB-V1 cytotox – KB-V1 MDR subline cytotoxicity; KB-V1 MDR cells viability, CellTiter-Glo, 72 h; actives 3.4% (n = 400,000); Potency, µM (doses to about 46.1 µM), actives largely listed as cytotoxic; further: on the % scale 0 is the no-effect control and ±100 the full control effect; nearly all actives have a fitted effect of over 60% in size
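In this primary screen, KB-V1 cells overexpressing P-gp are incubated with library compounds (lowest to highest concentration) for 72 h at 37 degrees C before a luminescent ATP viability read.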
HT1080 IDH1KD tx – kills HT-1080 cells with IDH1 knockdown | HT-1080 IDH1 knockdown viability, ATP luminescence, 48 h | Potency, µM (doses to about 46.1 µM), for the others: at the highest dose activity, negative = toxicity, most hits filed as cytotoxic | actives 2% (n = 360,000);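 further: 0% = DMSO wells and -100% = cell-free medium wells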
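Assay cells: HT-1080 with IDH1 knockdown, 750 per well, RPMI/5% FBS. Exposure: 48 h at 37 °C following 2 h pre-incubation. Read: CellTiter-Glo luminescence; fitted concentration-response, curve class assigned.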
SW480 rerep – DNA re-replication induction in SW480 cells. Potency, µM (highest dose often 46.1 µM), without a hit: at the highest dose re-replication activation, most hits filed as activators. actives 1.8% (n = 340,000). SW480 DNA re-replication, Hoechst DNA content imaging, 48 h; further: % of control where 0% means no effect; nearly all actives have a fitted effect of over 55% in size
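Cells (250 per well) received 23 nL compound or DMSO by pin tool and were kept 48 hr at 37 C, 5% CO2. Nuclei were then stained with Hoechst for 40 min and scanned for DNA content.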
An asterisk follows results filed as active; i = inactive; u = inconclusive; x = no result shown; [ ] = remark or other dose. Only some compounds are listed: those with a hit (about 7.9% of all), similar ones and a draw of the others. The call rests on the fitted dose curve; in most records, active means well fitted curve in the direction sought with a large enough effect; inconclusive means small, poorly fitted or top-dose-only effect, or another doubt; inactive means no such curve, though single readings can be large; an effect the other way counts as inactive or inconclusive. Potency means the concentration at half of the fitted maximal effect.

SMILES	MCF10A rerep	HT1080-NT tox	KB-3-1 cytotox	KB-V1 cytotox	HT1080 IDH1KD tx	SW480 rerep
CCc1ccc(N2C(=O)CC(c3cc(OC)ccc3OC)C3=C2COC3=O)cc1 (stereo not given)	x	x	i	i	x	x
CCn1cc(C2=NCCO2)c2ccccc21	2.3%	-5.8%	i	i	0.9%	-10.2%
CCOc1ccc(C(=O)Nc2ccc(-c3nc4ccccc4[nH]3)cc2)cc1Cl	x	x	i	u	x	x
COc1cc(/C=C/c2nc3ccccc3c(=O)[nH]2)ccc1O	x	-29.8%	i	u	u	x
CCCCNC1C(CC)C(CCC)C(C#N)(C#N)C1(C#N)C#N (stereo not given)	20.6µM*	u	u	u	u	u
CCOC(=O)c1cccc(NC(=O)C2(S(=O)(=O)c3ccc(Cl)cc3)CC2)c1	-6.2%	-4.8%	i	i	-7.2%	3.9%
CCC(Sc1nc(-c2ccccc2F)nc2c1Cc1c(CO)cnc(C)c1O2)C(=O)Nc1cc(C)ccc1C (stereo not given)	x	x	i	i	x	x
Cc1ccc(C2=NN3C(C2)c2ccccc2OC32C(=O)Nc3ccccc32)cc1 (stereo not given)	u	u	i	i	u	5.8%
CC(C)(C)n1nc(-c2ccc(Cl)cc2)c2c(N)ncnc21	u	-19.8%	u	20.6µM*	u	0.3%[9.22 µM]
O=C(Nc1ccccc1Cl)[C@H](CSCc1ccccc1)N1Cc2ccccc2C1=O	x	x	i	i	x	x
CC(C)C[C@H](NC(=O)[C@@H](Cc1c[nH]c2ccccc12)NC(=O)[C@@H](Cc1ccc(O)cc1)NC(=O)[C@@H](CO)NC(=O)[C@@H](Cc1c[nH]c2ccccc12)NC(=O)C(Cc1cnc[nH]1)NC(=O)C1CCC(=O)N1)C(=O)N[C@@H](CCCN=C(N)N)C(=O)N1CCC[C@@H]1C(=O)NCC(N)=O (stereo not given in full)	-2.9%	x	x	x	x	-1.8%
O=c1c(-c2ccc([N+](=O)[O-])cc2)coc2c(O)c(O)ccc12	6.8%	-37.2%	i	u	u	13µM*
O=C(Nc1ccc2c(c1)CCC2)c1cc(S(=O)(=O)Nc2ccc(F)cc2)c(Cl)cc1Cl	u	u	u	18.4µM*	u	13.5%
COc1cccc(OCC(Cn2cnc3ccccc32)OC(C)=O)c1 (stereo not given)	0.0%	7.0%	i	16.4µM*	5.3%	0.6%
CCN(CC)C(=O)c1oc2ccc(S(=O)(=O)N3CCCCCC3)cc2c1C	29.9%	u	i	13µM*	-18.0%	3.4%
O=[N+]([O-])c1ccc(COc2ccc(-c3[nH]ncc3-c3ccc(Cl)cc3)c(O)c2)cc1	23.1µM*	u	i	i	23.1µM*	u
Cc1ccc(CN(C)C(=O)c2cccc(S(=O)(=O)N3CCN(c4ccccc4)CC3)c2)cc1	-0.9%	-6.4%	u	18.4µM*	-25.7%	9.3%
CCOc1ccc2c(C)c(Cl)c(=O)oc2c1	-8.9%	-1.1%	i	i	-2.9%	-3.4%
COc1ccc(CC(=O)O/N=C(\N)c2ccc(C)cc2)cc1	-0.3%	-3.7%	i	i	-2.8%	1.3%
Cc1ccc(Nc2nc3ccccc3c3nncn23)cc1C	x	x	i	i	x	x
CC(=O)C(C(C)=O)c1c(Cl)c(O)c(O)c2c(C(=O)c3ccccc3)coc12	u	u	13µM*	u	11.6µM*	-0.4%[9.22 µM]
COc1ccc(-c2csc(N(CCc3ccc(OC)c(OC)c3)C(=O)COc3ccccc3)n2)cc1	6.1%	5.3%	i	3.66µM*	12.1%	-8.8%
Clc1cccc(Nc2ncnc3ccc(Br)cc23)c1	8.3%	7.94µM*	i	u	u	3.4%
C[C@H]1CN([C@@H](C)CO)C(=O)Cc2cc(NC(=O)Nc3ccccc3)ccc2O[C@H]1CN(C)Cc1ccccc1	u	-23.9%	u	i	u	-5.1%
CCOC(=O)C(CC)Sc1ccc2nnc(CCNS(=O)(=O)c3ccc(C)cc3)n2n1 (stereo not given)	x	x	i	i	x	x
SMILES	MCF10A rerep	HT1080-NT tox	KB-3-1 cytotox	KB-V1 cytotox	HT1080 IDH1KD tx	SW480 rerep
COc1cc2nc(SCc3ccc(Cl)cc3Cl)n(Cc3cccs3)c(=N)c2cc1OC	u	-9.3%	23.1µM*	6.51µM*	-9.3%	-5.1%
CC(C)(C)NCc1cccn1-c1sc2c(c1C#N)CCCC2	12.1%	-0.4%	i	16.4µM*	5.3%	-3.2%
CSc1cc(-c2ccc(Cl)cc2)n(Cc2ccccc2)c(=O)c1C#N	15.3%	4.8%	16.4µM*	i	6.3%	-3.2%
Cn1nc([N+](=O)[O-])nc1Oc1ccccc1F	-3.5%	12.3%	i	i	-2.1%	-3.9%
COc1ccc(CN2C(=O)c3ccccc3C2=O)cc1C(=O)Nc1ccccc1N1CCOCC1	-1.1%	-8.5%	i	u	-12.2%	-1.0%
CCOc1ccc(CC(=O)Nc2ccc3nc(N4CCCCC4)cc(C)c3c2)cc1OCC	x	x	i	i	x	x
COc1cccc(N2C(=O)CSC23C(=O)N(CC(=O)NCc2ccc(C)cc2)c2ccccc23)c1 (stereo not given)	x	x	i	i	x	x
COc1cc(OC)c(-c2nn3c(-c4cc(C)[nH]n4)nnc3s2)cc1OC	x	x	i	u	x	x
CN(C)CCCNC(=O)/C(=C\c1ccc(-c2ccc(Br)cc2)o1)NC(=O)c1ccccc1	u	u	u	i	23.1µM*	-125.9%
CCOC(=O)c1[nH]c(C)c(C(=O)c2cc(F)ccc2F)c1C	1.16µM*	0.708µM*	0.92µM*	u	0.447µM*	1.03µM*
CC(C)CCNC(=O)c1cc(-c2ccc(Br)s2)nc2ccccc12	x	x	i	i	x	x
Cc1ccc(CNc2ncnc3cc(Cl)ccc23)cc1	12.7%	u	u	i	23.1µM*	-19.8%
O=C(NCc1cccnc1)C1CCN(c2ccc(S(=O)(=O)N3CCOCC3)cc2Cl)CC1	10.7%	u	23.1µM*	i	u	u
CCOc1ccc(S(=O)(=O)Nc2ccccc2C(=O)Nc2ccccc2N2CCOCC2)cc1	4.0%	-1.2%	i	i	-1.5%	-4.8%
Cc1ccc(C(=O)N/C(=C\c2ccc(-c3ccccc3[N+](=O)[O-])o2)C(=O)NCCCN(C)C)cc1	11.5%	-4.7%	i	i	-20.2%	2.2%
CC(Sc1nnc(-c2ccccc2)n1C)C(=O)NCc1ccco1 (stereo not given)	x	x	i	i	x	x
CN(C)/N=C/C=C1\CCC/C(=C\c2ccc(F)c(F)c2)C1=O	14.1µM*	-23.1%	u	u	0.3%	u
CC(C)(C)n1nnnc1C(c1ccc(Cl)cc1)N1CCCc2ccccc21 (stereo not given)	3.4%	4.4%	i	u	9.7%	-3.8%
C/C(=N\NC(=O)CNc1cccc(Cl)c1C)c1cccs1	19.9%	1.7%	i	i	9.4%	18.4µM*

Compound activity from PubChem BioAssay.
